# Rows were chosen to be rich in hits. Some 3.8% of all compounds tested hit in one or more screens of this group.
# TGFb SMAD3 inh: blocks TGF-b signaling. 410,000 tested, 1.2% active. Potency, µM (top dose mostly 46.1 µM), for the others: at the highest dose activity, negative = inhibition, actives largely listed as inhibitors. HepG2 CAGA-GFP TGF-b/SMAD3 reporter, GFP fluorescence, 18 h; TGF-beta stimulated, 500 pg/mL final; note: % is set by controls: 0 for no effect and ±100 for the full control effect; nearly all actives have a fitted effect of over 65% in size
#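 Inhibition of TGF-beta-driven CAGA-GFP reporter expression in HEPG2 cells is measured by cellular GFP fluorescence after 18 h stimulation with 500 pg/mL recombinant TGF-beta in 1% FBS medium at 37 degrees C.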
# ATXN2 expr inh: ATXN2 expression inhibition; HEK-293 ATXN2-luciferase reporter, luminescence, 24 h; Potency, µM (top dose mostly 57 µM), without a hit: at the highest dose activity change, negative = inhibition, usual class: inhibitors; 360,000 tested, 0.72% active; AID 1745845; note: % is set by controls: 0 for no effect and ±100 for the full control effect; nearly all actives have a fitted effect of over 55% in size
#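 qHTS (up to 57 uM final) was run with 24 h compound exposure of reporter cells at 37 °C. Each well was multiplexed: SteadyGlo luminescence measured ATXN2-luciferase expression after a fluorogenic Gly-Phe-AFC viability readout (25 uM final).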
# Nrf2 block: blocks Nrf2 signaling | 360,000 tested, 2.1% active | Potency, µM (top dose mostly 46 µM), without a hit: at the top dose activity change, negative = inhibition, hits mostly inhibitors | A549 ARE-Fluc reporter, luciferase luminescence, 18-24 h | AID 504444; note: % is set by controls: 0 for no effect and ±100 for the full control effect; nearly all actives have a fitted effect of over 60% in size
#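 Concentration-response testing used A549 ARE_Fluc cells at 5000 cells/well. Following an 18-24 h compound incubation, viability was read by fluorescence (Ex 405/Em 525) and luciferase output by luminescence.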
# A549 tox-1: A549 cytotoxicity, counter-screen for Nrf2 inhibitors; A549 ARE-Fluc cells, CellTiter-Fluor viability, 18-24 h; 390,000 tested, 0.16% active; Potency, µM (doses to about 46 µM), without a hit: at the highest dose activity change, negative = cytotoxicity, usual class: inhibitors; AID 504648; note: % is set by controls: 0 for no effect and ±100 for the full control effect
#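 Cytotoxicity counterscreen: CellTiter-Fluor fluorescence was measured in A549 ARE_Fluc cells after 18-24 h of compound exposure in a concentration series. The subsequent BugLite luminescent read reports ARE-luciferase activity.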
# HepG2 tox: counter-screen for TGF-b inhibitors: cytotoxicity in HepG2 cells; Potency, µM (top dose mostly 46.1 µM), without a hit: at the top dose activity change, negative = cytotoxicity, usual class: cytotoxic; 410,000 tested, 0.76% active; HepG2 CAGA-GFP viability, ATP luminescence, 18 h; AID 588856
#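 HepG2 CAGA-GFP cells (1000/well, DMEM with 1% FBS) received compound, then TGF-beta at 500 pg/mL final, and were incubated 18 hours at 37 degrees C. Viability was read by CellTiter-Glo luminescence. Media-only wells were set as complete cell-killing and DMSO as no toxicity.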
# ATXN viability: cell viability loss in ATXN counter-screen. Potency, µM (highest dose often 56.7 µM), actives largely listed as cytotoxic. 400,000 tested, 0.49% active. S2 cells (HEK-293 line with an ATXN2-luciferase reporter) viability, CellTiter-Fluor protease fluorescence, 24 h; note: nearly all actives have a fitted effect of over 40% in size
# FLuc counter 3: blocks purified firefly luciferase in Nrf2 counterscreen; Potency, µM (top dose mostly 57.5 µM), inactives show at the highest dose activity change, negative = inhibition, hits mostly inhibitors; shares compounds with Nrf2 block; purified firefly luciferase, luminescence inhibition; 1,400 tested, 4% active; note: % is set by controls: 0 for no effect and ±100 for the full control effect; nearly all actives have a fitted effect of over 65% in size
# Target sequence (P08659 whole entry, looked up): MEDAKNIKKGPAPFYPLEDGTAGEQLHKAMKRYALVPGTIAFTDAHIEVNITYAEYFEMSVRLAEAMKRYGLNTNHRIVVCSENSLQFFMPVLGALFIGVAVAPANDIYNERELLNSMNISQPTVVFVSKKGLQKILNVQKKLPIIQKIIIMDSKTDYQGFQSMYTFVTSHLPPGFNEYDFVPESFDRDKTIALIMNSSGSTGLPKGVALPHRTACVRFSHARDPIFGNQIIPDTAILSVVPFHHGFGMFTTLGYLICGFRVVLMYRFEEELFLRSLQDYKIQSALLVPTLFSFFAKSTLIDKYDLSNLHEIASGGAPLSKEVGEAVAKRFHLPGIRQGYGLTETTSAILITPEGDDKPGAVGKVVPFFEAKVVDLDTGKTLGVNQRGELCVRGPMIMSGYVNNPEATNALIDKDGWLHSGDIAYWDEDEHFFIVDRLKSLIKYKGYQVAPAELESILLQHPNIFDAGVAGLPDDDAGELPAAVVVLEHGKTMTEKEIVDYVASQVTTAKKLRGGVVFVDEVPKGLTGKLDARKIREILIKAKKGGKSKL
# A549 tox-2: A549 cytotoxicity, Nrf2 inhibitor counterscreen; shares compounds with Nrf2 block; A549 ARE-Fluc cells, cytotoxicity counterscreen; Potency, µM (series often up to 46.1 µM), for inactives: at the highest dose activity change, negative = cytotoxicity, most hits filed as inhibitors; 1,400 tested, 2% active;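 note: cells exposed to compounds for 18 to 24 hours; % is set by controls: 0 for no effect and ±100 for the full control effect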
# ARE-Fluc inh: reduces Nrf2 ARE reporter signal in A549 cells; A549 ARE-firefly luciferase reporter, luminescence; Potency, µM (series often up to 46.1 µM), for the others: at the top dose activity change, negative = inhibition, actives largely listed as inhibitors; 1,400 tested, 74% active; shares compounds with Nrf2 block; note: % is set by controls: 0 for no effect and ±100 for the full control effect; nearly all actives have a fitted effect of over 65% in size
# The depositor's hits bear a star; i = inactive; ? = inconclusive; . = no result shown; [ ] = remark or other dose. Calls come from the whole dose curve; as a rule, active = well fitted curve in the direction sought with a large enough effect; inconclusive = small, poorly fitted or top-dose-only effect, or another doubt; inactive = no such curve, though single readings can be large; an effect the other way counts as inactive or inconclusive. Potency is the fitted concentration of half-maximal effect.
SMILES,TGFb SMAD3 inh,ATXN2 expr inh,Nrf2 block,A549 tox-1,HepG2 tox,ATXN viability,others
Cc1ccc(-c2c[n+]3c(n2-c2ccccc2)SCC3)cc1,-17.7%,?,2.31µM*,-15.8%,-25.8%,?,FLuc counter 3=0.0%;A549 tox-2=-3.8%;ARE-Fluc inh=10.3µM*
Cc1cc(C)c(C(N)=O)c(SCC(=O)c2cc(C)n(-c3cc(C)on3)c2C)n1,-19.3%,-23.1%,2.31µM*,-11.7%,-1.7%,i,FLuc counter 3=-1.1%;A549 tox-2=-7.8%;ARE-Fluc inh=?
Cc1cccc(C(=O)Nc2cc(S(=O)(=O)N3CCOCC3)ccc2N2CCCC2)c1,?,0.9%,-18.8%,-13.1%,0.0%,i,
Cc1onc(-c2c(F)cccc2Cl)c1C(=O)Nc1cc2cc([N+](=O)[O-])ccc2oc1=O,-8.0%,2.5%,.,.,0.3%,i,
Brc1cc2c(cc1Br)OCCOCCOCCOCCO2,-16.6%,-18.5%,-6.9%,3.6%,-1.1%,i,
Cc1ccccc1NC(=S)N(CCN1CCOCC1)Cc1ccccc1F,-1.1%,-12.0%,1.6%,4.9%,4.0%,i,
CCn1cc(C(=O)NCCCO)c(=O)c2cc(F)c(N3CCN(C)CC3)cc21,-9.9%,.,0.6%,-1.6%,3.9%,i,
CC(C)c1ccc(NC(=O)Nc2nc(C(N)C(C)C)cs2)cc1 (stereo not given),?,?,.,.,-101.3%,?,
C=CCc1cccc(/C=N/NC(=O)CNc2cccc3ccccc23)c1O,?,?,-0.8%,-0.3%,-100.3%,?,
CCN(CC)S(=O)(=O)c1ccc2oc(C(=O)Nc3ccc(OC)cc3OC)c(C)c2c1,?,-1.3%,3.66µM*,-5.3%,-79.2%,i,FLuc counter 3=-1.1%;A549 tox-2=5.0%;ARE-Fluc inh=14.6µM*
CC(=O)Oc1ccccc1N(C(C)=O)S(=O)(=O)c1ccc2ccccc2c1,-12.3%,-18.3%,-1.2%,12.5%,-9.6%,i,
O=C(CN(c1cccc([N+](=O)[O-])c1)S(=O)(=O)c1ccccc1)NCc1cccnc1,25.4%,-7.0%,-6.5%,-8.8%,1.1%,i,
COc1ccc(OCc2nnc(SCC(=O)N3CCCc4ccccc43)n2-c2ccc(C)cc2)cc1,?,-24.2%,23.1µM*,?,-31.1%,i,
Cc1cccc(C)c1NC(=O)CN(C)C(=O)c1cccc(S(=O)(=O)N2CCN(c3ccc(F)cc3)CC2)c1,0.0%,?,5.17µM*,?,-21.2%,i,FLuc counter 3=5.0%;A549 tox-2=-17.5%;ARE-Fluc inh=9.2µM*
C=CC[n+]1c(-c2ccc(OC)c(OC)c2)csc1NNC(=O)Nc1ccccc1,?,?,13µM*,?,-38.2%,?,
Cc1ccc(C)c(N2CCN(C(=O)c3cc4c(=O)n(Cc5cccnc5)ccc4nc3C)CC2)c1,?,-24.2%,-23.8%,-2.5%,-43.3%,i,
Cc1ccc(NC(=O)COc2cccnc2[N+](=O)[O-])cc1S(=O)(=O)N1CCCCC1,?,-15.9%,7.31µM*,?,-13.7%,i,FLuc counter 3=-17.3%;A549 tox-2=-9.8%;ARE-Fluc inh=?
S=c1[nH]nc(C2CCCCC2)o1,13.0%,8.5%,-8.2%,-0.7%,-0.4%,i,
COc1ccc(-n2cnc3c(N)nc(N)nc32)cc1,-5.2%,7.4%,?,-2.2%,-16.6%,?,
Cc1ccc(C(=O)OCC(=O)NC(=O)c2cccn2C)cc1,5.1%,5.2%,1.3µM*,17.1%,-13.8%,i,FLuc counter 3=-14.6%;A549 tox-2=0.1%;ARE-Fluc inh=1.64µM*
Cc1cc(C(=O)NC2CCCc3c2cnn3-c2ccc(C(C)(C)C)cc2)n[nH]1 (stereo not given),-20.2%,.,4.61µM*,13.1%,-44.0%,?,FLuc counter 3=?;A549 tox-2=-10.7%;ARE-Fluc inh=16.4µM*
O=C(/C=C/c1ccc(Cl)cc1Cl)Nc1ccc(CN2CCOCC2)cc1,-16.8%,?,7.31µM*,-11.5%,-13.2%,i,
O=C(O)CCSc1ncnc2sc(-c3ccccc3)cc12,15.9%,2µM*,2.06µM*,-14.4%,-15.8%,i,FLuc counter 3=9.53µM*;A549 tox-2=-3.4%;ARE-Fluc inh=6.51µM*
CC1CCN(CCc2nc3cc(NC(=O)COc4ccc(Cl)cc4)ccc3n2C)CC1,?,-9.7%,?,-19.9%,-80.8%,?,
COC(=O)[C@@H](Cc1c[nH]c2ccccc12)NC(=O)C1CCCN(S(=O)(=O)c2ccc(C)cc2)C1 (stereo not given in full),?,-7.2%,6.6%,0.0%,-51.5%,?,
SMILES,TGFb SMAD3 inh,ATXN2 expr inh,Nrf2 block,A549 tox-1,HepG2 tox,ATXN viability,others
C[C@@H]1C[C@H]2[C@@H]3CCC4=CC(=O)C=C[C@]4(C)[C@@]3(F)[C@@H](O)C[C@]2(C)[C@@]1(O)C(=O)CO,6.8%,11.9%,0.0046µM*,-9.3%,9.8%,i,FLuc counter 3=1.1%;A549 tox-2=-4.1%;ARE-Fluc inh=0.0052µM*
COc1ccc(-c2c[n+]3c(n2-c2ccccc2)SCC3)cc1,?,-35.3%,2.06µM*,-14.8%,-17.0%,i,FLuc counter 3=1.3%;A549 tox-2=-9.8%;ARE-Fluc inh=7.31µM*
Cc1nnc(SCC(=O)N(CCC#N)c2ccc3c(c2)OCCO3)s1,3.6%,4.8%,-14.9%,0.0%,-3.2%,i,
N=c1ccn(Cc2cccc(F)c2)cc1,-15.7%,-23.3%,2.06µM*,?,-3.3%,i,FLuc counter 3=5.0%;A549 tox-2=-10.4%;ARE-Fluc inh=5.8µM*
CCOc1ccc(S(=O)(=O)N(C(=O)c2ccncc2)c2ccc3oc(C)c(C(=O)OC)c3c2)cc1,?,.,0.651µM*,?,-21.7%,.,FLuc counter 3=1.2%;A549 tox-2=-14.7%;ARE-Fluc inh=-17.6%
COC(=O)C12OCC34C(CC5C(C)=C(O)C(=O)CC5(C)C3C(O)C1O)OC(=O)C(OC(=O)C=C(C)C)C24 (stereo not given),-53.8%,?,0.0164µM*,?,0.0%,?,FLuc counter 3=1.6%;A549 tox-2=?;ARE-Fluc inh=0.0116µM*
CC(C)(C)NC(=O)CSc1nc2ccc(NC(=O)CSc3nnnn3Cc3ccccc3)cc2s1,?,-18.8%,8.2µM*,-15.9%,-26.7%,i,FLuc counter 3=-28.6%;A549 tox-2=-16.9%;ARE-Fluc inh=7.31µM*
O=C(C(Cl)c1ccccc1)N1CCOCC1 (stereo not given),-13.1%,0.0%,-2.1%,0.6%,-6.0%,i,
Clc1ccc(NCc2nc3ccccc3n2CCOc2ccccc2)cc1,?,3.4%,22.7%[9.27 µM],0.4%,-26.7%,i,
COC(=O)C1CCN(C(=O)/C=C/c2ccc(OC)cc2)CC1,2.1%,-8.4%,?,-4.4%,-24.2%,i,
CCc1ccc(S(=O)(=O)/N=C2\C=C(Nc3cccc(C(=O)O)c3)C(=O)c3ccccc32)cc1,?,31.6µM*,20.6µM*,?,-88.8%,25.1µM*,
COc1ccc(Cn2c(=O)c3oc4ccccc4c3n(Cc3ccccc3)c2=O)cc1,-20.4%,.,?,?,-19.4%,.,
CC(=NNC(=O)c1ccncc1)c1ccccc1O,0.0%,?,?,-13.6%,-12.8%,i,
CCN(CC(=O)Nc1c(F)cccc1F)C(=O)c1cc(S(=O)(=O)N(CC)CC)ccc1N1CCCCC1,0.0%,-17.5%,8.2µM*,3.5%,-0.6%,i,FLuc counter 3=-0.1%;A549 tox-2=6.0%;ARE-Fluc inh=10.3µM*
